According to the supplement of paper PMC10127200:
Where a name gives a salt, the structure may show the parent alone.

The molecules below were run on 786-O (assay: Euclidean distance of Cell Painting phenotypic profile (signed KS, 77 features) to DMSO centroid (dimensionless distance); 5 or 10 uM (library dependent); higher = stronger phenotypic change vs DMSO (phenoactivity)). Settings: 48 h.
In short: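 Five cancer lines and a healthy fibroblast line received library compounds at 10 or 5 uM (library-dependent, 0.1% DMSO final) for 48 h. Stained cells were imaged confocally at 20X (9 fields/well). Harmony extracted 77 features, each scored as a signed Kolmogorov-Smirnov statistic against same-plate vehicle wells. Profiles were plate-position corrected, correlation-weighted and replicate-averaged at the top dose. Phenoactivity is the Euclidean distance from each profile to the median vehicle profile.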

Compound | Euclidean distance
CCOC(=O)Nc1cc(-c2ccc(C)c(NS(C)(=O)=O)c2)nn2c(C)nnc12 [Bromosporine] | 3.34
CC(C)c1nc(CN(C)C(=O)N[C@@H](CCN2CCOCC2)C(=O)N[C@H](CC[C@H](Cc2ccccc2)NC(=O)OCc2cncs2)Cc2ccccc2)cs1 [Cobicistat (GS-9350)] | 2.05
C=C[C@](C)(O)CC[C@@H]1[C@@]2(C)CCCC(C)(C)[C@@H]2CC[C@@]1(C)O [Sclareol] | 0.617
CCCC1O[C@@H]2C[C@H]3[C@@H]4CCC5=CC(=O)C=C[C@]5(C)[C@H]4[C@@H](O)C[C@]3(C)[C@]2(C(=O)CO)O1 (stereo partly specified) [Budesonide] | 3.14
CO/N=C(\C(=O)N[C@@H]1C(=O)N2C(C(=O)O)=C(COC(C)=O)CS[C@H]12)c1csc(N)n1 [Cefotaxime sodium] | 1.09
O=C(O)Cc1ccccc1Nc1c(Cl)cccc1Cl [Diclofenac Diethylamine] | 0.84
Cc1cc(C(=O)NOCCO)c(Nc2ccc(I)cc2F)n(C)c1=O | 2.89
CCCCc1ncc(/C=C(\Cc2cccs2)C(=O)O)n1Cc1ccc(C(=O)O)cc1 [Eprosartan Mesylate] | 0.683
Cn1nc(C(C)(C)C)cc1C(=O)N[C@@H](Cc1cccc(Cl)c1)C(=O)NCC#N [Cathepsin Inhibitor 1] | 1.97
C/C=C\c1ccc(O)c(OC)c1 [Isoeugenol] | 0.776
Cc1cc(N2CCN([C@@H]3CN[C@H](C(=O)N4CCSC4)C3)CC2)n(-c2ccccc2)n1 [Teneligliptin hydrobromide] | 1.1
